PubChem BioAssay (NCI)
This is part of a sample that, as a whole, favours compounds with a hit. Of some 83,000 tested, about 20% had one in any assay.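 Assay: single dose, 48 h. Readout: percent growth (0 = no net growth; negative = cell death). Active: <10.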 Unmarked numbers belong to inactive results. Active and inactive are the calls of the source.

test system: HCC-2998 colon; assay: NCI-60 one-dose screen, 48 h (100 = growth as untreated, 0 = no growth, -100 = all killed); conditions: 10 µM unless noted

Row | SMILES | growth
1 | Cc1ncc(C(=O)Nc2ccc(CN3CCN(C)CC3)c(C(F)(F)F)c2)cc1C#Cc1cnc(N)c2ncccc12 | 52.1%
2 | COc1ccc(C(=O)N2c3ccccc3Sc3ccccc32)c(C(F)(F)F)c1 | 26%
3 | Cc1ccc(Cl)cc1NC(=O)c1sc2nc3c(cc2c1N)C(=O)CCC3 | 74.9%
4 | Oc1c(CN2CCCC2)cc(CSCc2ccccc2)c2cccnc12 | 34.8%
5 | CCOC(=O)CC1CSC(Nc2ccccc2)=N1 (stereo not given) | 102%
6 | C#CCNC(=O)[C@]1(C)CCC[C@@]2(C)[C@H]1CC=C1C=C(C(C)C)CC[C@@H]12 | 100%
7 | CCCCNC(=O)Oc1ccc(/C(=C(/C)Cc2ccc(OC)cc2)c2ccc(OCCN3CCCCC3)cc2)cc1 | 75.5%
8 | COc1cccc(/C=C/C(=O)c2cc3c(N)c(C(=O)Nc4cccc5ccccc45)sc3nc2C)c1 | -23.8% (active)
9 | COc1cc2c(cc1OCCCCN1CCN(C(=S)SCCC(C#N)(c3ccccc3)c3ccccc3)CC1)N=C[C@@H]1CCCN1C2=O | -72.3% (active)
10 | CN1C(=O)/C(=C/c2ccc(C(=O)Nc3ncc(Cc4cccc(Cl)c4)s3)cc2)SC1=S | 59.2%
11 | Cc1ccc(C(=O)c2ccc(CC(=O)NN3C(=O)c4ccccc4C3=O)n2C)cc1 | 104%
12 | Cn1c(=O)c2[nH]c(SCC(=O)Nc3ccc(C(=O)/C=C/c4ccccc4Cl)cc3)nc2n(C)c1=O | 106%
13 | Nc1[nH]c(=S)nc2oc(-c3ccccc3)c(-c3ccccc3)c12 | 110%
14 | O=S(=O)(Oc1ccc(Br)cc1)c1ccc(Cl)cc1 | 83.2%
15 | COC(=O)N1CC(Oc2ccccn2)C2CC1c1ccccc1O2 (stereo not given) | 104%
16 | COc1ccc(/C(C)=C(\c2ccc(Cl)cc2)c2ccc(OCCN3CCCCC3)cc2)cc1 | 91.3%
17 | Cc1ccc2nc(-c3ccc(C(=O)NNC(=S)Nc4ccccc4)cc3)[nH]c2c1 | 103%
18 | O=S(=O)(NCCCNc1nccc(-c2c(-c3cccc(F)c3)nc3occn23)n1)c1ccc(F)cc1 | 77.3%
19 | Cc1nc2sc(C(=O)Nc3cccc(Br)c3C)c(N)c2cc1C(O)c1ccccc1 (stereo not given) | 11.3%
20 | CC1(C)N=C(N)N=C(N)N1c1ccc(CCCCc2ccccc2)c(Cl)c1 | -43.9% (active)

Row | SMILES | growth
21 | CCCCNC(=O)c1cc([N+](=O)[O-])cc(C2CCCCC2)c1O | 25%
22 | O=C(CCCCCNC(=O)c1cc(=O)c(O)co1)Nc1ccccc1 | 101%
23 | CCOC(=O)c1c(C)nc2ccccc2c1/C=C/c1ccccc1 | 87.2%
24 | COc1cccc(-c2cc(-c3cccc(Cl)c3)c(C#N)c(=O)[nH]2)c1 | 98.7%
25 | CN(CCCNC(=O)CCOCCOCCOCCNC(=O)Cc1ccc2ccc3cccc4ccc1c2c34)CCCNc1cc(-c2ccc3ccccc3c2)nc2ccccc12 | -87.4% (active)
26 | Cc1ccc2nc(/C(C#N)=C(/CCCO)NC(Cc3ccccc3)C(=O)OCc3ccccc3)[nH]c(=O)c2c1 (stereo not given) | -12.5% (active)
27 | NS(=O)(=O)c1ccc(-c2cc(-c3nnc(SCC(=O)Nc4ccc(C(=O)/C=C/c5ccc(Cl)cc5)cc4)n3-c3ccccc3)c3ccccc3n2)cc1 | 105%
28 | COC(=O)c1cc(Br)ccc1O | 110%
29 | COc1ccc(-c2cc(-c3ccccc3)nc(N3CCN(CCNc4ccnc5cc(Cl)ccc45)CC3)n2)cc1 | -81.5% (active)
30 | CCCCNC(=O)Oc1ccc(/C(=C(/C)Cc2ccc(OC)cc2)c2ccc(OCCN3CCCCCC3)cc2)cc1 | 83.8%
31 | O=C(N=Nc1c(O)[nH]c2ccccc12)Nc1ccc(F)cc1 | 100%
32 | O=[N+]([O-])c1ccc(-c2cn3nc(-c4c[nH]c5ccccc45)sc3n2)cc1 | 86.1%
33 | CN(C)c1ccc(/C=C(\C#N)c2cc3ccccc3[nH]2)cc1 | 45.5%
34 | CC(=O)/C(=C/c1ccc([N+](=O)[O-])cc1)C(=O)c1ccccc1 | 95.2%
35 | CCOC(=O)c1nn(CC(O)c2ccccc2)c(NC(=O)Nc2cccc(F)c2)c1C (stereo not given) | 98.3%
36 | CO[C@H](C(=O)[C@@H](O)[C@@H](C)O)[C@@H]1Cc2cc3cc(O[C@H]4C[C@@H](O[C@H]5C[C@@H](O)[C@H](O)C(C)O5)[C@H](O)C(C)(O)O4)cc(O)c3c(O)c2C(=O)[C@H]1O[C@H]1C[C@@H](O[C@H]2C[C@@H](O[C@H]3C[C@@H](OC)[C@H](O)C(C)O3)[C@@H](O)C(C)O2)[C@H](O)C(C)O1 (stereo not given in full) | 39.9%
37 | CCN(CC)CCCN1C(=O)c2c(c(C)c3c(oc4ccc(O)cc43)c2C)C1=O | 67%
38 | O=C(Nc1ccccc1N1CCCC1=O)c1oc2ccc(F)cc2c1-c1cnn(-c2ccccc2)c1 | 90.5% [50 µM]
39 | O=C(C1CCCCC1)[C@@H]1[C@]2(C(=O)NC3CCCCC32)[C@@H]2CCCN2[C@@]12C(=O)NC1CCC(Cl)CC12 (stereo not given in full) | -84.8% [100 µM] (active)
40 | C=C(C)[C@@H]1CC[C@]2(COC(C)=O)CC[C@]3(C)[C@H](CC[C@@H]4[C@@]5(C)CCCN(C(C)=O)C(C)(C)[C@@H]5CC[C@]43C)[C@@H]12 | -28.8% (active)
